Bioassay records (PubChem BioAssay)
D1 antagonist = human D1 dopamine receptor antagonism. P21728. HEK293 TREx D1 cells, calcium flux, dopamine EC80; active compounds read low. activity change, negative = inhibition, % at 10 µM. 3.2% of 360,000 active; in the data active = activity change below about -30%
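Tetracycline-induced HEK293 Trex D1 cells, force-coupled to calcium, dye-loaded; compounds added and read 180 s, then EC80 dopamine added and calcium flux tracked kinetically another 180 s.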
D1 ag = human D1 receptor agonism; HEK293 T-REx D1 cells, calcium flux, agonist mode; AID 504660; activation, % at 2 µM; 1% of 360,000 active; P21728
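Tetracycline-induced HEK293 TREx D1 cells, force-coupled to calcium signalling, were dye-loaded with a no-wash calcium kit. Compound was pin-added after a 10 s baseline. Fluorescence was read kinetically at 1 cycle/s for 180 s, with calcium rises flagged as agonism.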
TRHR ag = agonists of human TRH receptor | P34981 | TRHR cells, calcium flux fluo-8, FDSS agonist mode | activation, % at 2 µM | 0.18% of 360,000 active
Target sequence (P34981 whole entry, looked up): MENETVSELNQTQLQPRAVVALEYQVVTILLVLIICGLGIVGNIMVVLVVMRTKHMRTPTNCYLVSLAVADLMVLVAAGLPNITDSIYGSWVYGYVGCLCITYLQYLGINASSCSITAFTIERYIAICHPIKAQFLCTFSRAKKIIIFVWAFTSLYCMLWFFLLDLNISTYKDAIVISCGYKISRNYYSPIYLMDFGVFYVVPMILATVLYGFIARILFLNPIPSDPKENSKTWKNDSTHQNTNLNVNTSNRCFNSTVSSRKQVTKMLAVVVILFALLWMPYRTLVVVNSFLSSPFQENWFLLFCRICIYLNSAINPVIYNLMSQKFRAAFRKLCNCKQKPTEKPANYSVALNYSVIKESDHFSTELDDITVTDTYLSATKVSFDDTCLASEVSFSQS
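Fluo-8-loaded TRHR cells; 10 s baseline, compound added, kinetic Ca2+ fluorescence read 1/s, agonist mode.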
D1 PAM = enhances dopamine response at the human D1 receptor; HEK293 TREx D1 cells, calcium flux, dopamine EC20 potentiation; potentiation, % at 10 µM; P21728; 0.036% of 360,000 active; in the data active = potentiation above about 30%
TRHR enhancer = allosteric enhancers of human TRH receptor. P34981. TRHR cells, fluo-8 calcium fluorescence, EC20 TRH enhancement. enhancement, % at 2 µM. 0.66% of 360,000 active. AID 493056; in the data active = enhancement above about 30%
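TRHR-expressing cells loaded with fluo-8 calcium dye were read kinetically (ex 480/em 530) during compound addition, then stimulated with an EC20 of TRH (10 nM final). Enhancement of the Gq-mediated intracellular calcium response was scored.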
A number is an active result; . = inactive; / = no result given; ! = not active in a repeat. Hits are enriched below; roughly 4.7% of the tested compounds scored in any of these assays. Cut-off read from the data, not from the text of the source, unless noted: active = activation above about 30%; inactive = the rest.

SMILES	D1 antagonist	D1 ag	TRHR ag	D1 PAM	TRHR enhancer
O=C(c1ccc([N+](=O)[O-])o1)N1CCN(c2nc3c(F)cc(F)cc3s2)CC1	-31	.	.	.	.
O=C(NCCN1CCCCC1)Nc1ccc(F)cc1F	.	.	.	.	36.9
O=c1c2[nH]c3ccccc3c2ncn1CCC1=CCCCC1	.	.	.	.	.
CCOc1ccccc1C(C(=O)NC1CCCC1)N(C(=O)c1csnn1)C1CC1 (stereo not given)	.	.	.	.	.
COc1ccc(-c2noc(CNC(=O)c3ccoc3C)n2)cc1OC	.	.	.	.	.
COc1ccc(O)c(/C=C2/SC(=S)N(Cc3ccccc3)C2=O)c1	.	40.3	.	.	.
Cc1ccc(Cl)cc1NC(=O)C(C)n1nnc2sc3c(c2c1=O)CCCC3 (stereo not given)	.	.	.	.	.
CCN(CC)c1ccc2c(C)c(Cl)c(=O)oc2c1	.	.	.	.	.
CCCCc1cc(=O)oc2cc(OCC(=O)NCCN3CCOCC3)ccc12	.	.	.	.	.
COc1ccc(-c2c(NC(=O)c3ccco3)oc3c(C)cccc3c2=O)cc1OC	.	.	.	.	.
COc1cc(OC)c(NC(=O)C(C)n2nc(-c3ccc(C)c(C)c3)ccc2=O)cc1Cl (stereo not given)	.	.	.	.	.
CCOC(=O)c1c(C)n(C)c2ccc(OC)c(NC(=O)CCN3CCC(Cc4ccccc4)CC3)c12	-36	.	.	.	.
FC(F)(F)c1ccccc1-n1ccnc1	.	.	.	.	.
O=C(Nc1ccncc1)c1cn(-c2ccccc2)nc1-c1cccs1	-49	.	.	.	.
CCC(CC)C(=O)NC1CC(=O)N(c2ccc3c(c2)OCCO3)C1 (stereo not given)	/	.	.	.	.
COc1ccc(C)cc1NC(=O)NC(C)c1ccncc1 (stereo not given)	-32.3	.	.	.	.
CCOC(=O)c1cc(NC(=O)N(CC)CC)c(C)nc1C	.	.	.	.	.
NS(=O)(=O)c1ccc(CCNCc2ccccc2OCc2ccc(F)cc2)cc1	-40	41	.	.	.
Cn1c(=O)oc2cc(S(=O)(=O)N3CCC(C(=O)Nc4ccc(F)c(Cl)c4)CC3)ccc21	-52	.	.	.	.
Oc1ccccc1N=Cc1c(O)ccc2ccccc12	.	101	.	.	.
N#CC1(Nc2cccc(Br)c2)C(=O)Nc2ccccc21 (stereo not given)	.	53	.	.	.
CC(C)(C)OC(=O)N[C@@H](C(=O)OC(C)(C)C)c1ccccc1	-35	.	.	.	.
O=C(c1cccs1)c1ccc(-c2cccs2)s1	-38	70	.	.	.
O=C(NCCc1ccccc1)C1CC(=O)N(C2CCCCC2)C1 (stereo not given)	.	.	.	.	.
N#C/C(=C\c1ccc(N2CCOCC2)o1)C(=O)NC1CCCCC1	.	69	.	.	.
SMILES	D1 antagonist	D1 ag	TRHR ag	D1 PAM	TRHR enhancer
CC1c2[nH]c3ccccc3c2C[C@H]2C(=O)N(CCCN(C)C)CC(=O)N12 (stereo not given in full)	.	.	.	.	.
COCCCNc1ccnc2c(Cl)cccc12	.	.	.	.	36.8
O=C(Oc1coc(CSc2ncccn2)cc1=O)c1ccc(Br)o1	.	.	.	.	.
O=C(NCCc1csc(-c2ccccc2)n1)c1cccs1	-59.6	.	.	.	.
Cc1ccc(OCC(O)CNC(C)c2ccccc2)cc1C (stereo not given)	.	32	.	.	.
CCCCOc1ccc(C(=O)NC(=S)Nc2ccc(CN3CCOCC3)cc2)cc1	.	.	.	.	32
CN(C(=O)c1cc2c(Cl)nc3ccccc3c2s1)c1cccc(C(F)(F)F)c1	.	.	.	.	.
Cc1ccccc1OCCCCc1c(C)n[nH]c1C	.	.	.	.	.
CC(C(=O)Nc1cc(C(F)(F)F)ccc1Cl)n1nnc2sc3c(c2c1=O)CCCC3 (stereo not given)	.	.	.	.	.
O=C(CN1CCCCCCC1)N/N=C/c1ccc(F)cc1F	-31.6	.	.	.	.
